In PubChem BioAssay (NCI) one finds growth inhibition data, which are given here for seven compounds.

About 79,000 compounds went through this panel and 15% of them were active in at least one assay; those are over-represented in the sample as a whole. A number with no mark means an inactive call. The source made the active and inactive calls. No stated cut-off is given here; in the data, active means growth inhibition above about 70%; inactive means the rest.

A short description of assay [1]: NCI Yeast Anticancer Drug Screen. Data for the rad50 strain (AID 155).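 Further: 0% = growth of vehicle-only cultures of the same strain.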 The following applies: S. cerevisiae rad50 strain growth inhibition, active compounds read high. In outline:
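Compounds were tested on a yeast strain with an engineered DNA damage repair alteration; the reported value is growth inhibition normalised to vehicle treatment.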

A short description of assay [2]: NCI Yeast Anticancer Drug Screen. Data for the mec2-1 strain (AID 157). The following applies: S. cerevisiae mec2-1 strain, active compounds read high. In outline: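 Readout is yeast growth inhibition, normalised to vehicle-treated controls, in the mec2-1 strain exposed to compound.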
Assay [3] can be described thus: NCI Yeast Anticancer Drug Screen. Data for the sgs1 mgt1 strain (AID 161).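 Further: 0% = growth of cultures given vehicle only.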 The following applies: S. cerevisiae sgs1 mgt1 strain, active compounds read high. The procedure, abridged:
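Growth of a repair-deficient yeast mutant was monitored after compound treatment and expressed as inhibition relative to vehicle-treated cultures.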

The nature of assay [4]: NCI Yeast Anticancer Drug Screen. Data for the cln2 rad14 strain (AID 165).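 Further: 0% = growth equal to vehicle treated cultures.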 The following applies: S. cerevisiae cln2 rad14 strain, active compounds read high. The procedure, abridged:
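Relative to vehicle controls, growth inhibition of compound-treated cln2 rad14 yeast was recorded.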

Assay [5] is described as follows: NCI Yeast Anticancer Drug Screen. Data for the bub3 strain (AID 167). The following applies: S. cerevisiae bub3 mutant strain, active compounds read high. The procedure, abridged: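 Growth of a checkpoint-deficient yeast mutant is measured after compound exposure. Values represent inhibition relative to vehicle.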
A short description of assay [6]: NCI Yeast Anticancer Drug Screen. Data for the mlh1 rad18 strain (AID 175). The following applies: S. cerevisiae mlh1 rad18 strain growth inhibition, active compounds read high. In outline: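 Test agents were incubated with a yeast strain of defined genotype (DNA damage repair defect). Inhibition of growth was derived by comparison with vehicle-exposed cultures.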
[7] abbreviates: at 5.0 µM (retest, dose inferred, filed as 0.5).
[8] abbreviates: at 50.0 µM (retest, dose inferred, filed as 5.0).

In the case of `C/C(=C/c1ccccc1)C(=O)C1C(c2ccccc2)CC(O)C(C)C1c1ccccc1` (stereo unspecified), the growth inhibition in assay [1] (setting [7]) was 11%; in assay [1] (setting [8]), 86% (active); in assay [1] (at 50.0 µM) it was 82.2% (active); in assay [2] (setting [7]), 1%; in assay [2] (setting [8]), 81% (active); in assay [2] (at 50.0 µM), 91.2% (active). The growth inhibition was 10% in assay [3] (setting [7]); 86% (active) in assay [3] (setting [8]); 82.3% (active) in assay [3] (at 50.0 µM); -4% in assay [4] (setting [7]); 89% (active) in assay [4] (setting [8]); 88.4% (active) in assay [4] (at 50.0 µM). Besides, the growth inhibition in assay [5] (setting [7]) was -5%; in assay [5] (setting [8]) it was 82% (active); in assay [5] (at 50.0 µM) it was 77.8% (active); in assay [6] (setting [7]), 16%; in assay [6] (setting [8]), 90% (active); in assay [6] (at 50.0 µM), 86.5% (active).
For `O=S1(=O)CC(Cl)(Cl)C1`, the growth inhibition is 3% in assay [1] (setting [7]); 49% in assay [1] (setting [8]); 19.6% in assay [1] (at 50.0 µM); 3% in assay [2] (setting [7]); 52% in assay [2] (setting [8]); 2.85% in assay [2] (at 50.0 µM). Moreover, the growth inhibition in assay [3] (setting [7]) is 7%; in assay [3] (setting [8]) it was 20%; in assay [3] (at 50.0 µM), 15.1%; in assay [4] (setting [7]) it was -1%; in assay [4] (setting [8]) it was 25%; in assay [4] (at 50.0 µM), 75.3% (active). Further, the growth inhibition in assay [5] (setting [7]) is 4%; in assay [5] (setting [8]) it was 58%; in assay [5] (at 50.0 µM) it was -17.8%; in assay [6] (setting [7]), 5%; in assay [6] (setting [8]), 58%; in assay [6] (at 50.0 µM), 11.6%.
With `C/C(=C\c1ccccc1)c1ccncc1`, the growth inhibition in assay [1] (setting [7]) is -17%; in assay [1] (setting [8]), 48%; in assay [1] (at 50.0 µM), 64.7%; in assay [2] (setting [7]), 14%; in assay [2] (setting [8]), 12%; in assay [2] (at 50.0 µM), 44.2%. The growth inhibition in assay [3] (setting [7]) was -8%; in assay [3] (setting [8]), 51%; in assay [3] (at 50.0 µM), 65.6%; in assay [4] (setting [7]) it was -8%; in assay [4] (setting [8]) it was 21%; in assay [4] (at 50.0 µM), 35.9%. For the same compound, the growth inhibition is -9% in assay [5] (setting [7]); 48% in assay [5] (setting [8]); 45.8% in assay [5] (at 50.0 µM); -11% in assay [6] (setting [7]); 24% in assay [6] (setting [8]); 54.9% in assay [6] (at 50.0 µM).
Take `Cc1cc(Cl)c2c(c1)C(=N/O)/C(=C\c1ccco1)O2`: the growth inhibition was 100% (active) in assay [1] (setting [7]); 99% (active) in assay [1] (setting [8]); 88% (active) in assay [1] (at 50.0 µM); 100% (active) in assay [2] (setting [7]); 99% (active) in assay [2] (setting [8]); 90.3% (active) in assay [2] (at 50.0 µM). In addition, the growth inhibition in assay [3] (setting [7]) was 96% (active); in assay [3] (setting [8]) it was 99% (active); in assay [3] (at 50.0 µM) it was 83.5% (active); in assay [4] (setting [7]) it was 77% (active); in assay [4] (setting [8]), 99% (active); in assay [4] (at 50.0 µM), 88% (active). Besides, the growth inhibition in assay [5] (setting [7]) is 100% (active); in assay [5] (setting [8]), 99% (active); in assay [5] (at 50.0 µM), 89% (active); in assay [6] (setting [7]), 99% (active); in assay [6] (setting [8]), 99% (active); in assay [6] (at 50.0 µM) it was 85.2% (active).
In the case of `O=C1OC(=O)C2C3CCC(C3=C3CCCCC3)C12` (stereo unspecified), the growth inhibition is -2% in assay [1] (setting [7]); 93% (active) in assay [1] (setting [8]); 35% in assay [1] (at 50.0 µM); 7% in assay [2] (setting [7]); 95% (active) in assay [2] (setting [8]); 28.2% in assay [2] (at 50.0 µM). The growth inhibition in assay [3] (setting [7]) is -1%; in assay [3] (setting [8]), 58%; in assay [3] (at 50.0 µM), 40%; in assay [4] (setting [7]), 5%; in assay [4] (setting [8]) it was 96% (active); in assay [4] (at 50.0 µM) it was -8.55%. For the same compound, the growth inhibition in assay [5] (setting [7]) is 5%; in assay [5] (setting [8]) it was 95% (active); in assay [5] (at 50.0 µM), 10.8%; in assay [6] (setting [7]) it was -1%; in assay [6] (setting [8]) it was 93% (active); in assay [6] (at 50.0 µM) it was 36.8%.
With `CCN(CC)CCCNc1c(O)cc(C)c2sc3ccccc3c(=O)c12`, the growth inhibition in assay [1] (setting [7]) is 17%; in assay [1] (setting [8]), 98% (active); in assay [1] (at 50.0 µM) it was 98.7% (active); in assay [2] (setting [7]) it was 6%; in assay [2] (setting [8]), 99% (active); in assay [2] (at 50.0 µM) it was 99.2% (active). Besides, the growth inhibition in assay [3] (setting [7]) was 4%; in assay [3] (setting [8]), 99% (active); in assay [3] (at 50.0 µM) it was 99% (active); in assay [4] (setting [7]) it was 12%; in assay [4] (setting [8]) it was 96% (active); in assay [4] (at 50.0 µM) it was 98.3% (active). The growth inhibition is 14% in assay [5] (setting [7]); 95% (active) in assay [5] (setting [8]); 98.4% (active) in assay [5] (at 50.0 µM); 6% in assay [6] (setting [7]); 98% (active) in assay [6] (setting [8]); 98.8% (active) in assay [6] (at 50.0 µM).
On to `CN(C)C(=S)/N=c1\ss/c(=N/C(=S)N(C)C)n1-c1ccc([N+](=O)[O-])cc1`, for which the growth inhibition in assay [1] (setting [7]) was 6%; in assay [1] (setting [8]), 32%; in assay [1] (at 50.0 µM) it was 97.8% (active); in assay [2] (setting [7]), 18%; in assay [2] (setting [8]) it was 41%; in assay [2] (at 50.0 µM) it was 93.3% (active). For the same compound, the growth inhibition was 1% in assay [3] (setting [7]); 33% in assay [3] (setting [8]); 97.8% (active) in assay [3] (at 50.0 µM); -7% in assay [4] (setting [7]); -2% in assay [4] (setting [8]); 91.3% (active) in assay [4] (at 50.0 µM). For the same compound, the growth inhibition in assay [5] (setting [7]) was 5%; in assay [5] (setting [8]), 4%; in assay [5] (at 50.0 µM) it was 98.8% (active); in assay [6] (setting [7]), 4%; in assay [6] (setting [8]), 30%; in assay [6] (at 50.0 µM), 98.2% (active).
